Neddylation inh = inhibitors of cullin neddylation, primary screen, biochemical, TR-FRET, uHTS, NAE and Ubc12. NEDD8-conjugating enzyme Ubc12 (Homo sapiens) + NEDD8-activating enzyme E1 regulatory …. inhibition, % at 25 µM. 360,000 compounds, 0.58% hits. AID 651699, 2012; in the data active = inhibition above about 36%
HDAC3 inh = HDAC3 deacetylase inhibitors, primary screen, biochemical, fluorescence, cell-free homogeneous; 320,000 compounds, 0.15% hits; inhibition, % at 8.3 µM; recombinant HDAC3, fluorogenic peptide/trypsin coupled; Histone deacetylase 3 (Homo sapiens), O15379; in the data active = inhibition above about 26%, passing the limit was not always enough
Cardio protect = cardioprotection against H2O2-induced cell death, primary screen, uHTS, H9c2 cells, ATPLite luminescence; H9c2 cardiomyocytes, H2O2 injury protection, 2 h; 360,000 compounds, 0.63% hits; AID 588492, 2011; protection from H2O2 cell death, % at 20 µM;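 active = compounds giving at least 50% protection of heart cells from peroxide-induced death in the single-dose screen, raw or plate-pattern-corrected value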;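 note: 0% = DMSO wells with peroxide and 100% = DMSO wells without peroxide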
GRK2 aptamer HTS = compounds blocking aptamer binding on GRK2 – biochemical, human GRK2, bead flow cytometry, HTS, primary screen | FAM-aptamer displacement from GRK2 | Beta-adrenergic receptor kinase 1 (Homo sapiens), P25098 | 330,000 compounds, 0.59% hits | inhibition of aptamer binding, % at 10 µM;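 active = inhibition of aptamer binding above 40%, roughly 3 SD of noise, on plates passing a quality check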;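 note: median bead fluorescence of bound FAM aptamer so fluorescent compounds give negative values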
Target sequence (P25098 whole entry, looked up): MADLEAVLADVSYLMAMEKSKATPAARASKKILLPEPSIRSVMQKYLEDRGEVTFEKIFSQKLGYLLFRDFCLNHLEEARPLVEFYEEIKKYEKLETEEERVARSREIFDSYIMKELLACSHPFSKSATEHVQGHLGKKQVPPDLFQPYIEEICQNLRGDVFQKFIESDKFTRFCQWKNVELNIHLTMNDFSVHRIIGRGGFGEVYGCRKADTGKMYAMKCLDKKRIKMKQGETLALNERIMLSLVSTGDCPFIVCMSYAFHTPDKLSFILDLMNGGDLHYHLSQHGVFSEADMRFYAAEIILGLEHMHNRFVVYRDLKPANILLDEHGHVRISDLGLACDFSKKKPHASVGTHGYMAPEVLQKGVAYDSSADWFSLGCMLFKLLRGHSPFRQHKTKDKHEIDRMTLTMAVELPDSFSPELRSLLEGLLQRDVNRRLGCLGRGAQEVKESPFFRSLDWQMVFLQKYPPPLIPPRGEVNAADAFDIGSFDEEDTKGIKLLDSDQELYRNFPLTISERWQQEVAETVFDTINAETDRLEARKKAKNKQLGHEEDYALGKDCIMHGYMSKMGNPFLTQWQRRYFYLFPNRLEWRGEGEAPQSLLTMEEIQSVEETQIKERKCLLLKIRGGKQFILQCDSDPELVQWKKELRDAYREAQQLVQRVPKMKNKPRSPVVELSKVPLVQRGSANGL
* = called active by the depositor; / = no result shown. This is a sample that favours compounds with a hit; in the whole collection about 1.8% have one here.

SMILES | Neddylation inh | HDAC3 inh | Cardio protect | GRK2 aptamer HTS
CCc1cc(C(=O)Nc2nc(-c3ccccn3)cs2)sc1C | 12 | 7 | 72* | 0
CCS(=O)(=O)c1ccc(-c2cccc(NC(=O)COc3ccccc3)c2)nn1 | 0 | 4 | -4 | 0
COc1ccc(-c2cc(C(=O)Nc3ccccc3N3CCOCC3)c3ccccc3n2)cc1OC | 32 | -6 | 62* | 4
Cn1nc(C(=O)Nc2nc(-c3ccccn3)cs2)c2ccccc2c1=O | 6 | / | 55* | /
O=C1CN(C(=O)COC(=O)c2cccs2)c2ccccc2N1 | -4 | / | 4 | 0
Cc1noc(C)c1C(=O)Nc1cccc(S(=O)(=O)N2CCCCC2)c1 | -13 | 0 | -9 | 0
CCCNC(=O)c1c(N)n(-c2cccc(OC)c2)c2nc3ccccc3nc12 | / | -6 | 55* | 0
Cc1cccc(N(CC(=O)NC(C)(C)C)C(=O)CCC(=O)Nc2ccccn2)c1 | -13 | -1 | 1 | 3
CN(CC(=O)Nc1ccccc1Br)C(=O)COc1cccc2c1OC(C)(C)C2 | -1 | -2 | -7 | 1
CC[C@]12c3[nH]c4cc(CCC(=O)N(C)C)ccc4c3CCN1C(=O)[C@@H](CC(=O)NCCC1=CCCCC1)C[C@@H]2C(=O)N1CCN(C(=O)c2ccco2)CC1 | -1 | / | 4 | 43*
CCCOc1ccc2[nH]c(C(=O)N/N=C/c3cc(OC)c(OC)c(OC)c3)cc2c1 | / | -4 | 59* | 0
O=C(CCc1nc(-c2ccccc2F)no1)Nc1ccc(Oc2ccccc2)cc1 | -1 | 27* | -23 | 1
CC1(C)N=C(SCC(=O)Nc2ccc(Cl)cc2)C(c2ccccc2)=N1 | 3 | 3 | 8 | 0
CN(C)C(=O)CCc1ccc2c3c([nH]c2c1)[C@]1(C)[C@@H](C(=O)N2CCCCC2)C[C@H](CC(=O)NCc2ccco2)C(=O)N1CC3 | -1 | / | 8 | 0
C[C@@H]1CN([C@@H](C)CO)C(=O)c2cc(Br)cnc2O[C@H]1CN(C)C(=O)c1ccncc1 | -1 | / | 8 | /
O=C1NC(Cc2ccccc2)c2nc3ccccc3c(=O)n2-c2cc3ccccc3cc21 (stereo not drawn) | -46 | / | 11 | /
CCc1c(C)nc(Nc2nc(C)c3ccc(OC)cc3n2)[nH]c1=O | -12 | 4 | 66* | 3
Nc1c(C(=O)O)sc2nc3c(cc12)CCCC3 | 8 | -1 | -2 | 4
CCOC(=O)C1=C(C)Nc2ccccc2N=C1NC(=O)c1oc2ccccc2c1COC | -17 | 1 | 86* | 1
Oc1ccc(N=C/C=C/c2cccc(Br)c2)cc1-c1nc2ccccc2s1 | -16 | -9 | -3 | 85*
Cc1cccc(NC(=O)c2nc[nH]c2C(=O)NCCCNC(=O)c2[nH]cnc2C(=O)Nc2cccc(C)c2)c1 | / | -5 | 62* | 3
Cc1cc([N+](=O)[O-])ccc1-c1ccc(C2Nc3ccccc3C(=O)N2O)o1 (stereo not drawn) | -20 | 7 | 63* | 0
Cc1ccc(C)c(NC(=O)c2cc3ccccn3n2)c1 | 7 | 3 | -8 | 1
O=C(Nc1ccccc1O)c1ccc(Cl)cc1 | -1 | 91* | -14 | 0
Cc1ccc(-c2cc([C@H]3[C@@H]4C=CCC[C@@]4(C)C(=O)N3Cc3ccccc3)ccc2F)cc1 | -5 | 10 | -2 | 1
SMILES | Neddylation inh | HDAC3 inh | Cardio protect | GRK2 aptamer HTS
CCc1ccc(NC(=O)NNC(=O)c2ccc3ccccc3c2O)cc1 | / | -6 | 2 | 2
O=C(O)c1cc(N=Cc2c(O)c3ccccc3oc2=O)ccc1O | 43* | 10 | 1 | 0
Cc1cc(C)cc(N(CCC#N)C(=O)COC(=O)Cn2[nH]c(=O)c3ccccc3c2=O)c1 | -3 | 1 | 77* | 0
Cc1nc(CN(C)C(=O)C2CCC(=O)N(CCc3cccc(F)c3)C2)cs1 (stereo not drawn) | 4 | 1 | 0 | 1
Cc1nnc2ccc(-c3ccc(NS(=O)(=O)c4ccc(Cl)s4)cc3)nn12 | 41* | 0 | 14 | 0
Cc1ccccc1C(=O)N1CCN(c2ccc(N3CCOCC3)nn2)CC1 | 60* | -9 | -2 | 1
Cn1c(=O)c2c(nc(Br)n2Cc2ccc3ccccc3c2)n(C)c1=O | -74 | -6 | 87* | 2
Cc1cccc(-c2nc3c(c(SCC(=O)N4CCOCC4)n2)Cc2c(CO)cnc(C)c2O3)c1 | -11 | 0 | 51* | 0
O=C(CSc1ccc(-c2ccccn2)nn1)N1CCCc2ccccc21 | 8 | 0 | 52* | 0
COc1ccc(Nc2nnc(SCc3cc(=O)n4ccsc4n3)s2)cc1 | 9 | -3 | 63* | 0
CN(C)C(CNC(=O)c1ccc(C2SCCS2)cc1)c1ccccc1 (stereo not drawn) | 10 | 54* | 10 | 0
Fc1ccc(-c2nnc(-n3nnc4ccccc43)c3ccccc23)cc1 | -8 | -4 | 1 | 2
O=C(CCCNC(=O)c1ccc(Cl)cc1)Nc1ncccc1O | 3 | 17 | 0 | 0
O=C(Cn1ccc(NC(=O)OCc2ccccc2)nc1=O)NCCCN1CCCC1=O | 0 | 2 | -3 | 0
Cc1ccccc1C(=O)Nc1ccc(S(=O)(=O)Nc2onc(C)c2C)cc1 | 3 | 1 | 2 | 2
Cc1ccc(CC2C(=O)N(c3cc(C)ccc3C)C(=O)C2C)cc1 (stereo not drawn) | -2 | 3 | -4 | 1
COCc1cc(C)nc2sc(C(=O)Nc3cccc(OC)c3)c(N)c12 | / | 5 | 3 | 4
Cc1nn(-c2ccccc2)c(N2CCCC2)c1/C=N/NC(=O)c1cc(-c2cccnc2)nc2ccccc12 | 1 | 1 | 59* | 0
COc1ccc(F)cc1S(=O)(=O)Nc1cc2c3c(c1)CC(=O)N3CCC2 | 8 | 4 | -4 | 1
COc1cccc(C(=O)N2CCN(c3ccc(N4CCOCC4)nn3)CC2)c1 | 61* | / | 0 | 10
O=C(CSc1ccccc1)N/N=C/c1ccccc1O | 18 | 3 | 51* | 0
COc1cccc(OC)c1NC(=O)c1ccc(-c2cc(Cl)ccc2Cl)o1 | -10 | / | 1 | /
COc1ccc(C2/C=C\CN(S(=O)(=O)c3cccc4cccnc34)CC(=O)N2Cc2ccc(F)cc2)cc1 (stereo not drawn) | -2 | 3 | 50* | /
COC(=O)c1ccc(C2c3[nH]c4ccccc4c3C[C@H]3C(=O)N(C4CCN(Cc5ccccc5)CC4)CC(=O)N23)cc1 (stereo partly drawn) | 2 | 20 | -7 | 0
Cc1ccc(SCCC(=O)NC2CC2)cc1 | -2 | 10 | 1 | 0
CCOC(=O)Oc1ccc(/C=C2\N=C(C)OC2=O)cc1 | 0 | 14 | 14 | 0
CC(C)(C)OC(=O)C[C@@H]1C/C=C\C[C@@H](CC(=O)N[C@@H](CO)Cc2ccccc2)C(=O)NC[C@@H](c2ccccc2)OC1=O | -8 | -2 | 65* | 0
COc1ccc(-c2nc3nc(C)c(Cc4ccccc4)c(=O)n3[nH]2)cc1 | 46* | -3 | -9 | 0
